Values without a mark were called inactive. The source made the active and inactive calls. Calls come from the whole dose curve; as a rule, active = well fitted curve in the direction sought with a large enough effect in the repeat runs; inconclusive = weak or mixed curves; inactive = flat fitted curve, though single readings scatter.
Assay: qHTS assay to test for compound auto fluorescence at 460 nm (blue) in HepG2 cell free culture (AID 720685)
Settings: Cell-free culture medium, blue autofluorescence 405/460 nm; series mostly up to 91.3 µM
Description: U.S. Tox21 Program National Center for Advancing Translational Sciences [NCATS] NIH Chemical Genomics Center [NCGC] U.S. Environmental Protection Agency [EPA] National Institutes of Environmental Health Sciences [NIEHS] National Toxicology Program [NTP] U.S. Food and Drug Administration [FDA] Tox21 Assay Overview: Compound auto fluorescence often interferes with screening of the compound library against various biological targets and signaling pathways. Some of these compounds may have fluorophoric properties. Such properties may interfere with the assay outputs resulting in false positives and/or negatives. To decrease such complications and ensure the compound activities are relevant in terms of biological response, the Tox21 10K compound library was screened for auto fluorescence. From the fluorophores used as reporter signals in our screening assays, the auto fluorescence equivalencies of compounds against three fluorophores have been evaluated: Triamterene, Fluorescein and Rose Bengal sodium for blue, green and red fluorescence, respectively. The fluorescence intensities were measured using Excitation/Emission wavelengths at 405/460nm, 485/535nm and 540/590nm for blue, green and red labels, respectively. This assay includes the blue fluorescence data.
Tox21 Assay Protocol Summary: 5 uL of culture medium (MEM containing 10% FBS) per well was dispensed into black wall/clear bottom 1536-well plates using a Multidrop Combi Dispenser (ThermoFisher Scientific, Waltham, MA). After 23 nL compound or DMSO vehicle was transferred into assay plate by a pintool work station (Kalypsys, San Diego, CA), fluorescence intensities in the assay plates were measured by an Envision (PerkinElmer, Shelton, CT) plate reader using three labels for measuring blue, green and red fluorescence at […] 460, 535 and 590nm respectively.
With `C/C=C(\C)C(=O)OCCc1ccccc1` the outcome was “inactive”.
With `CC(CO)(CO)CO` the outcome was “inactive”.
For `CC/C=C\CCOC(=O)c1ccccc1O`, the outcome was “inactive”.
In the case of `O=S(=O)(O)c1ccc2c(N=Nc3ccc(S(=O)(=O)O)c4ccccc34)c(O)c(S(=O)(=O)O)cc2c1`, the outcome is reported as “inactive”.
For `O=C(O)[C@H](O)c1ccccc1`, the outcome was “inactive”.
For `COP(=O)(O)OP(=O)(O)OC`, the outcome was “inactive”.
For `CCCCCCCCCCOC(C)=O`, the outcome was “inactive”.
In the case of `CCCCCCCCCCCCCCC(=O)NC(CO)CCCCCCCCCCCCCC` (stereo not given), the outcome is reported as “inactive”.
For `CC(=O)OC(C)=O`, the outcome was “inactive”.
For `O=C(CCCCC(=O)Nc1c(I)cc(I)c(C(=O)O)c1I)Nc1c(I)cc(I)c(C(=O)O)c1I`, the outcome was “inactive”.
For `C=CC/C=C/C`, the outcome was “inactive”.
For `CN(C)CC/C=C1/c2ccccc2COc2ccc(CC(=O)O)cc21`, the outcome was “inactive”.
With `C=CCOC(=O)CCCCCC` the outcome was “inactive”.
With `CC(C)C1OCCN1CCOC(=O)NCCCCCCNC(=O)OCCN1CCOC1C(C)C` (stereo not given) the outcome was “inactive”.
With `CC/C(C)=N\O[Si](C)(O/N=C(\C)CC)O/N=C(\C)CC` the outcome was “inactive”.
For `C=C(C)[C@@H]1CC=C(C)C(=O)C1`, the outcome was “inactive”.
With `CC1c2ccccc2CN1NC(=O)c1ccc(Cl)c(S(N)(=O)=O)c1` (stereo not given) the outcome was “inactive”.
For `C=C(C)C1CC=C(C)C(=O)C1` (stereo not given), the outcome was “inactive”.
With `CC(N)CCCC(C)(C)O` (stereo not given) the outcome was “inactive”.
In the case of `C=CCCCC`, the outcome is reported as “inactive”.
With `Cc1ccc(C)c([N+](=O)[O-])c1` the outcome was “inactive”.
In the case of `COc1cc2c(cc1OC)C(=O)C(CC1CCN(Cc3ccccc3)CC1)C2` (stereo not given), the outcome is reported as “inactive”.
With `CC(C)CO` the outcome was “inactive”.
For `CN(C)CCN(C)CCO`, the outcome was “inactive”.
With `CC(C)CCOC(=O)c1ccccc1` the outcome was “inactive”.
`CN1CCOC(c2ccccc2)c2ccccc2C1` (stereo not given) showed a fluorescence, % of fluorescent control of -0.0245% [at 18.6 µM].
In the case of `O=Cc1ccccc1Cl`, the outcome is reported as “inactive”.
For `COS(=O)(=O)O`, the outcome was “inactive”.
For `CCO`, the outcome was “inactive”.
With `Cc1c(C(=O)c2c[nH]n(C)c2=O)ccc(S(C)(=O)=O)c1C1=NOCC1` the outcome was “inactive”.
With `Fc1ccccc1` the outcome was “inactive”.
In the case of `CC(C)OC(=O)CCC(=O)OC(C)C`, the outcome is reported as “inactive”.
With `OCC(O)CN1CCN(c2ccccc2)CC1` (stereo not given) the outcome was “inactive”.
With `COC(=O)c1ccccc1C(=O)O` the outcome was “inactive”.
With `CC(=O)CC(=O)Nc1ccc(C)cc1C` the outcome was “inactive”.
With `COC(=O)c1cc(Cl)cc(Cl)c1` the outcome was “inactive”.
With `CSc1cnccn1` the outcome was “inactive”.
With `CC(C)[C@H]1CC[C@H](C)C[C@@H]1O` the outcome was “inactive”.
For `O=C(NCN1CCOCC1)c1cnccn1`, the outcome was “inactive”.
With `c1ccc(-c2nn[nH]n2)cc1` the outcome was “inactive”.

Reference: PubChem BioAssay (Tox21)
% is set by controls: 0 for no effect and ±100 for the full control effect.
